# The supplement of paper PMC8728848
# The sample as a whole holds a higher share of the strongest signals than the screen did.
# B1: Tachylectin-2 (Tachypleus tridentatus), TAL2_TACTR (protein)
# chain: VGGESMLRGVYQDKFYQGTYPQNKNDNWLARATLIGKGGWSNFKFLFLSPGGELYGVLNDKIYKGTPPTHDNDNWMGRAKKIGNGGWNQFQFLFFDPNGYLYAVSKDKLYKASPPQSDTDNWIARATEIGSGGWSGFKFLFFHPNGYLYAVHGQQFYKALPPVSNQDNWLARATKIGQGGWDTFKFLFFSSVGTLFGVQGGKFYEDYPPSYAHDNWLARAKLIGNGGWDDFRFLFF
# Key:
# Experiment in all cases: glycan array binding signal (z-score within array); higher = stronger binding
# Settings in all cases: glycan notation: IUPAC condensed, linker removed
# [1] = target: Fuc(a1-2)Gal(b1-4)GlcNAc
# Procedure, shortened: (§1)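 The Consortium for Functional Glycomics database supplied 3228 glycan arrays, of which those lacking an available protein sequence were dropped. The binding signal, a within-array Z-score, was averaged across arrays of the same protein sequence and across linkers. Negative scores can be read as non-binding.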
# [2] = target: Fuc(a1-2)[Gal(a1-4)]Gal(b1-4)GlcNAc
# Procedure, shortened: as §1
# [3] = target: Fuc(a1-2)[GalNAc(a1-3)]Gal(b1-4)GlcNAc(b1-2)Man(a1-3)[Fuc(a1-2)[GalNAc(a1-3)]Gal(b1-4)GlcNAc(b1-2)Man(a1-6)]Man(b1-4)GlcNAc(b1-4)GlcNAc
# Procedure, shortened: as §1
# [4] = target: Fuc(a1-2)[GalNAc(a1-3)]Gal(b1-4)GlcNAc(b1-3)Gal(b1-4)GlcNAc
# Procedure, shortened: as §1
# [5] = target: Fuc(a1-2)[GalNAc(a1-3)]Gal(b1-4)GlcNAc(b1-3)Gal(b1-4)GlcNAc(b1-3)Gal(b1-4)GlcNAc
# Procedure, shortened: as §1
# [6] = target: Fuc(a1-2)[GalNAc(a1-4)]Gal(b1-4)GlcNAc
# Procedure, shortened: as §1
# [7] = target: Gal(a1-4)Gal(b1-4)GlcNAc(b1-3)Gal(b1-4)Glc
# Procedure, shortened: as §1
# [8] = target: Gal(a1-4)GlcNAc
# Procedure, shortened: as §1
# [9] = target: Gal(b1-3)GlcNAc(b1-3)Gal(b1-4)Glc
# Procedure, shortened: as §1
# [10] = target: Gal(b1-3)GlcNAc(b1-3)Gal(b1-4)GlcNAc
# Procedure, shortened: as §1
# [11] = target: Gal(b1-4)GlcNAc(b1-2)Man(a1-3)[GlcNAc(b1-2)Man(a1-6)]Man(b1-4)GlcNAc(b1-4)GlcNAc
# Procedure, shortened: as §1
# [12] = target: Gal(b1-4)GlcNAc(b1-2)[Gal(b1-4)GlcNAc(b1-4)]Man(a1-3)[Gal(b1-4)GlcNAc(b1-2)[Gal(b1-4)GlcNAc(b1-6)]Man(a1-6)]Man(b1-4)GlcNAc(b1-4)GlcNAc
# Procedure, shortened: as §1
# [13] = target: Gal(b1-4)GlcNAc(b1-3)Gal(b1-4)GlcNAc
# Procedure, shortened: as §1
# [14] = target: Gal(b1-4)GlcNAc(b1-3)[Gal(b1-4)GlcNAc(b1-6)]Gal(b1-4)GlcNAc
# Procedure, shortened: as §1
# [15] = target: Gal3S(b1-4)[Fuc(a1-3)]Glc
# Procedure, shortened: as §1
# [16] = target: Gal6S(b1-4)Glc
# Procedure, shortened: as §1
# [17] = target: GalNAc(a1-3)GalNAc
# Procedure, shortened: as §1
# [18] = target: GlcNAc(a1-4)Gal(b1-4)GlcNAc(b1-3)Gal(b1-4)GlcNAc(b1-3)Gal(b1-4)GlcNAc
# Procedure, shortened: as §1
# [19] = target: GlcNAc(a1-6)Gal(b1-4)GlcNAc
# Procedure, shortened: as §1
# [20] = target: GlcNAc(b1-3)Man
# Procedure, shortened: as §1
# [21] = target: GlcNAc(b1-3)[GlcNAc(b1-4)][GlcNAc(b1-6)]GlcNAc
# Procedure, shortened: as §1
# [22] = target: GlcNAc(b1-4)Gal(b1-4)GlcNAc
# Procedure, shortened: as §1
# [23] = target: GlcNAc(b1-4)GlcNAc(b1-4)GlcNAc(b1-4)GlcNAc(b1-4)GlcNAc
# Procedure, shortened: as §1
# [24] = target: GlcNAc(b1-6)GalNAc
# Procedure, shortened: as §1
# [25] = target: Kdn(a2-3)Gal(b1-3)GalNAc
# Procedure, shortened: as §1
# [26] = target: Man(a1-2)Man(a1-2)Man(a1-6)[Man(a1-3)]Man
# Procedure, shortened: as §1
# [27] = target: Man(a1-2)Man(a1-3)[Man(a1-6)]Man(a1-6)[Man(a1-2)Man(a1-3)]Man(b1-4)GlcNAc(b1-4)GlcNAc
# Procedure, shortened: as §1
# [28] = target: Man(a1-3)[Man(a1-6)]Man(a1-6)[Man(a1-3)]Man
# Procedure, shortened: as §1
# [29] = target: Neu5Ac(a2-3)Gal(b1-4)GlcNAc
# Procedure, shortened: as §1
# [30] = target: Neu5Ac(a2-3)Gal(b1-4)GlcNAc(b1-3)Gal(b1-3)GlcNAc
# Procedure, shortened: as §1
binder,measurement,setting,value
B1,glycan array binding signal (z-score),[1],-0.309
same,glycan array binding signal (z-score),[2],-0.436
same,glycan array binding signal (z-score),[3],4.37
same,glycan array binding signal (z-score),[4],4.29
same,glycan array binding signal (z-score),[5],4.11
same,glycan array binding signal (z-score),[6],3.88
same,glycan array binding signal (z-score),[7],-0.296
same,glycan array binding signal (z-score),[8],0.001
same,glycan array binding signal (z-score),[9],-0.315
same,glycan array binding signal (z-score),[10],-0.357
same,glycan array binding signal (z-score),[11],-0.295
same,glycan array binding signal (z-score),[12],-0.294
same,glycan array binding signal (z-score),[13],-0.367
same,glycan array binding signal (z-score),[14],-0.43
same,glycan array binding signal (z-score),[15],-0.39
same,glycan array binding signal (z-score),[16],-0.268
same,glycan array binding signal (z-score),[17],4.41
same,glycan array binding signal (z-score),[18],3.96
same,glycan array binding signal (z-score),[19],4.99
same,glycan array binding signal (z-score),[20],-0.096
same,glycan array binding signal (z-score),[21],-0.413
same,glycan array binding signal (z-score),[22],1.17
same,glycan array binding signal (z-score),[23],0.004
same,glycan array binding signal (z-score),[24],1.42
same,glycan array binding signal (z-score),[25],-0.296
same,glycan array binding signal (z-score),[26],-0.33
same,glycan array binding signal (z-score),[27],-0.173
same,glycan array binding signal (z-score),[28],-0.344
same,glycan array binding signal (z-score),[29],-0.374
same,glycan array binding signal (z-score),[30],-0.256
